Bioassay records as filed in PubChem BioAssay.
Cruzain Triton – blocks cruzain activity in presence of Triton detergent. P25779. purified cruzain, Z-FR-AMC fluorescence, 0.01% Triton. Potency, µM, inactives show max response, negative = inhibition, actives largely listed as inhibitors. 200,000 tested, 0.43% active. AID 1478;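 further: plate controls were neutral wells for no effect and buffer without enzyme for full effect; nearly all actives have a fitted effect of over 40% in size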
Target sequence (P25779 123-467 limits assumed): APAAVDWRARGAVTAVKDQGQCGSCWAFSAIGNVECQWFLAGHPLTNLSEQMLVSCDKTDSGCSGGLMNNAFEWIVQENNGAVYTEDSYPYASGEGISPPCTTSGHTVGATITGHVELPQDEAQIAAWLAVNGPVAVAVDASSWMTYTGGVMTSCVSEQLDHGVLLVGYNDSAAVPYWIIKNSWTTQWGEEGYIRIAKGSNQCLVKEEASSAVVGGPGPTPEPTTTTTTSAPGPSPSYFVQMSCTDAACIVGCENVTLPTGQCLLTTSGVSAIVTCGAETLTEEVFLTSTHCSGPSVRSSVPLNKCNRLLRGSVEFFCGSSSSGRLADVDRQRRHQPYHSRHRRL
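15 min RT preincubation of 1.5 nM cruzain with compound, then 2 uM Z-FR-AMC added; kinetic AMC fluorescence, 60 s delta. Triton X-100 0.01%, pH 5.5.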
Cruzain inh noDet – blocks cruzain activity in detergent-free assay | P25779 | purified cruzain, Z-FR-AMC fluorescence, no detergent | Potency, µM, for the others: max response, negative = inhibition, most hits filed as inhibitors | 200,000 tested, 2.3% active;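 further: plate controls were enzyme without inhibitor for no effect and buffer without enzyme for full effect; nearly all actives have a fitted effect of over 40% in size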
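Detergent-free condition (0.00005% Triton X-100) in acetate buffer pH 5.5 with DTT. 1.5 nM enzyme and compound were pre-mixed 15 min, then 2 uM Z-FR-AMC substrate added; reaction progress from fluorescence change between first and third reads (60 s).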
The depositor's hits bear a star; u = inconclusive; ! = a repeat was not active. Only some compounds are listed: those with a hit (about 2.4% of all), similar ones and a draw of the others. The call rests on the fitted dose curve; in most records, active means well fitted curve in the direction sought with a large enough effect; inconclusive means small, poorly fitted or top-dose-only effect, or another doubt; inactive means no such curve, though single readings can be large; an effect the other way counts as inactive or inconclusive. Potency means the concentration at half of the fitted maximal effect.

SMILES	Cruzain Triton	Cruzain inh noDet
Oc1ccc(N=C/C=C/c2ccc(Br)cc2)cc1-c1nc2ccccc2s1	-14%	32µM*
O=C(COC(=O)[C@H](Cc1c[nH]c2ccccc12)NC(=O)c1ccc(Cl)cc1)Nc1ccc2c(c1)OCO2	3.5µM*	20µM*
CCCCc1nn2c(=O)cc(COC(=O)c3ccccc3NC(=O)c3cccs3)nc2s1	0%	-5%
CC(/C=C1\SC(=O)N(CC(=O)Nc2ccc(O)cc2)C1=O)=C\c1ccccc1	0%	13%
CCS(=O)(=O)NCc1ccc2[nH]c3c(c2c1)CCCC3	-6%	-22%
COc1ccc(N=C2NN=C(c3ccc4c(c3)OCCO4)CS2)cc1	-3%	25µM*
COc1cccc(NC(=O)c2sc3nc(C)c(C(=O)Nc4ccc(C)cc4C)c(-c4ccco4)c3c2N)c1	-3%	-11%
CCc1ccc(N2C(=O)CS(=O)(=O)C23C(=O)N(Cc2ccccc2)c2ccccc23)cc1 (stereo not given)	-4%	2.5µM*
CCOc1ccccc1CNC(=O)C1CCN(S(=O)(=O)c2ccc3c(ccn3C)c2)CC1	-4%	-22%
COc1cccc(C(=O)NCC(=O)N/N=C/c2cccc(OC(=O)c3ccc([N+](=O)[O-])cc3)c2)c1	-19%	u
O=C(Cc1csc(Nc2nc(=S)[nH]c3ccccc23)n1)NCc1cccc(Cl)c1	2%	4µM*
CC1CCC(C(C)C)[C@H](OC(=O)c2ccccc2)C1 (stereo not given in full)	5%	-4%
COc1ccc(O)c(/C=N/NC(=O)c2ccc(CSc3nc(C)cc(C)n3)cc2)c1	-4%	7%
Cc1cccc(C)c1OCc1nnc(NC(=O)CSc2ccc(Cl)cc2)s1	1%	25µM*
CCCCc1cc(=O)oc2c(CN(CC)CC)c(O)c(Cl)cc12	28µM*	u
COc1ccc(C(=O)COC(=O)c2ccc(NC(=O)c3ccccc3)cc2)cc1	6%	13µM*
Nc1ccc2nc(-c3ccc(Cl)cc3)[nH]c2c1	u	20µM*
COc1ccc(C(=O)N(Cc2ccc(N(C)C)cc2)Cc2ccco2)cc1Cl	-8%	-6%
CCOc1cc(C(=O)Nc2ccc3c(c2)n(C)c(=O)c(=O)n3C)cc(OCC)c1OCC	-1%	1%
COC(=O)c1c(NC(=O)C2CC2)sc2c1CCCC2	-6%	-7%
Cc1ccc(O)c(NC(=O)c2cc3nc4c(c(C(F)(F)F)n3n2)CCc2ccccc2-4)c1	-2%	10µM*
FC(F)(F)c1cc(-c2ccccc2)nc(NC2CCCC2)n1	-1%	-6%
COc1ccc(-c2nn(-c3ccccc3)cc2C(=O)Nc2ccccc2OC)cc1	-3%	-3%
Cc1ccc(-n2c(=S)[nH]c3nc4c(cc3c2=O)COC(C)(C)C4)cc1	-3%	u
COc1ccc(C)cc1NCc1cc(=O)oc2cc(-c3ccccc3)c(O)cc12	-2%	32µM*
SMILES	Cruzain Triton	Cruzain inh noDet
CC(=O)c1ccc(N2CCN(C(=O)C3CCN(S(=O)(=O)c4c(C)noc4/C=C/c4ccccc4F)CC3)CC2)cc1	-4%	-12%
N#CS.N=C=S.N=C=S.[Cu].[NH2-].[NH2-].[NH2-].[NH2-].c1ccc2ncccc2c1	-1%	20%
COc1ccc(Br)c(C(=O)Nc2cc3c(cc2N2CCCCC2)n(C)c(=O)c(=O)n3C)c1	-3%	-6%
O=c1oc2ccccc2c2c1C(c1ccc(Cl)cc1)Nc1ccc3ccccc3c1-2 (stereo not given)	0%	4µM*
Cc1cc2cc3c(cc2nc1SCC(=O)Nc1nc(C)c(C)s1)OCO3	5%	32µM*
Cc1ccc(S(=O)(=O)N(C)c2ccc(OCC(=O)Nc3nc4ccccc4s3)cc2)cc1	-1%	u
COc1ccccc1CNC(=O)c1ccc2nc3[nH]c4ccccc4c3nc2c1	-3%	u
ClP(Cl)(Cl)(Cl)Cl	2%	-10%
Cc1ccc(C(=O)COC(=O)CNC(=O)COc2ccccc2C)cc1C	16µM*	u
O=C(c1cccc(N2C(=O)C3CC=CCC3C2=O)c1)N1CCCCCC1 (stereo not given)	6%	3%
CC1=CC(C)(C)Nc2ccc(OC(=O)CN3C(=O)c4cccc5cccc(c45)C3=O)cc21	-8%	25µM*
Cc1cc(NC(=O)CS(=O)(=O)c2cn(Cc3ccccc3Cl)c3ccccc23)no1	-4%	25µM*
Cc1sc(NC(=O)Cc2ccc3c(c2)OCO3)nc1-c1ccc2c(c1)CCN2C(=O)c1ccc(F)cc1	-4%	6.3µM*
COc1ccc(NC(=O)c2nc(-c3ccc(C)cc3)n3c2CCCCC3)cc1	-6%	-28%
COc1cccc(NC(=O)CSc2nc3c([nH]c4ccccc43)c(=O)n2-c2ccccc2)c1	-6%	u
O=C(CSc1nnc(NC(=O)c2ccccc2Cl)s1)Nc1ccc2c(c1)oc1ccccc12	-8%	4µM*
Cc1ccc2nc3nc(NCC4CCCO4)c(C(=O)NC4CCCC4)cc3c(=O)n2c1 (stereo not given)	-17%	12%
COC(=O)N/N=C/C1=C[N+](=O)c2ccccc2[N+]1=O	-2%	-12%
CCOc1ccc(C2CC(=O)Nc3nc(SCc4ccccc4C)[nH]c(=O)c32)cc1OC (stereo not given)	-2%	u
Cn1c(=O)c2c(SCC(=O)NCc3ccco3)nc(-c3cccc(F)c3)nc2n(C)c1=O	4%	-11%
Cc1ccc(C)c(N2CCN(C(c3ccc(F)cc3)c3nnc(-c4ccccc4)o3)CC2)c1 (stereo not given)	-3%	3%
O=C(Nc1ccc(Cl)c(-c2nc3cc(Cl)ccc3o2)c1)c1cc2ccccc2o1	0%	u
CC(=O)c1ccc(NC(=O)C2CCN(S(=O)(=O)c3ccc4[nH]c5c(c4c3)CCCCC5)CC2)cc1	-2%	-16%
CCOC(=O)OCC	1%	5%
CC1CCc2nc3ncn(Cc4ccc(Cl)cc4)c(=O)c3cc2C1 (stereo not given)	0%	-2%
SMILES	Cruzain Triton	Cruzain inh noDet
C[N+]1(CCC[N+]2(C)C[C@H]3[C@H](C2)[C@H]2C=C[C@@H]3CC2)CCOCC1 (stereo not given in full)	0%	10%
CCC1CCCCN1S(=O)(=O)c1ccc(C(=O)Nc2sc3c(c2C(N)=O)CCC3)cc1 (stereo not given)	-4%	-15%
CC(C)N(C(=O)CSc1nn2c(=O)c(C(C)(C)C)nnc2s1)c1ccccc1	-6%	19%
Cc1sc2c(c1C)c(=O)n(Cc1ccccc1)c(=O)n2CC(=O)Nc1cccc(Cl)c1	-5%	u
O=C(COC(=O)CNC(=O)c1ccc(Cl)cc1)Nc1ccc(Cl)cc1C(F)(F)F	8.9µM*	6.3µM*
CCN=C(NCC)SC1CC(=O)N(c2ccc(OC)cc2)C1=O (stereo not given)	2%	1%
COc1ccc(/C=C/C(=O)Nc2cc(C)nn2-c2nc3ccccc3n2Cc2cccc([N+](=O)[O-])c2)cc1	0%	7.9µM*
O=C1c2ccccc2C(=O)C12OC2c1ccc(Cl)cc1 (stereo not given)	-4%	3%
COc1ccccc1NC(=O)C1CCN(S(=O)(=O)c2ccc3[nH]c4c(c3c2)CCCCC4)CC1	-3%	20µM*
Cc1cccc(NC(=S)N/N=C/c2cccc([N+](=O)[O-])c2)c1	-14%	1%
Cc1ccc(Cn2cc(S(=O)(=O)c3ccc(C(C)C)cc3)c(=O)c3cc4c(cc32)OCO4)cc1	-6%	32µM*
Cc1ccc(-c2noc(CCC(=O)Nc3ccc(C)cn3)n2)cc1	1%	25µM*
O=C(Nc1cccc(F)c1)c1ccc2snnc2c1	-6%	7%
Cc1cc(C=C2C(=O)c3ccccc3C2=O)c(C)n1-c1ccccc1	-4%	u
O=C(NNc1nc(-c2ccccc2)c2cc(Br)ccc2n1)c1ccc(S(=O)(=O)N2CCCCC2)cc1	-5%	25µM*
